This is part of a sample that, as a whole, favours compounds with a hit. Of some 83,000 tested, about 20% had one in any assay.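 48-hour exposure, single concentration, 96-well plates; percent growth endpoint where 0 means no net growth. Active: below 10.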 A number with no mark means an inactive call.
These compounds were tested on MDA-MB-468 breast (assay: NCI-60 one-dose screen, 48 h (100 = growth as untreated, 0 = no growth, -100 = all killed)). Settings: 10 µM unless noted.

**Q.** `N#Cc1c(N)nnn1Cc1cc(=O)oc2c1ccc1ccccc12` was tested. Which growth did it give?
**A.** The growth was 106%.

**Q.** `Cc1cc(NCCCNc2ccnc3cc(Cl)ccc23)nc(N2CCN(C)CC2)n1` was tested. Which growth did it give?
**A.** Its growth is 65.4%.

**Q.** `Cc1ccc2nc(NC(=O)CSc3nc(-c4ccccc4)c(C#N)c(=O)n3Cc3ccccc3)sc2c1` was tested. Which growth did it give?
**A.** Its growth is 102%.

**Q.** How did the growth turn out when `COCCCNC(=O)c1nnn2c1nc(N)c1cc(Cl)ccc12` was run?
**A.** Its growth is 88.6%.

Source: PubChem BioAssay (NCI)
